Only some compounds are listed: those with a hit (about 4.1% of all), similar ones and a draw of the others.
hgDAF12 agonist: H. glycines DAF-12 receptor agonists, primary screen, cell-based, luminescence, HEK293, GAL4 fusion, UAS-luciferase; Nuclear hormone receptor DAF-12 (Heterodera glycines), GAL4 fusion; 1.8% of 370,000 active; HEK293 GAL4-hgDAF12 UAS-luciferase reporter, agonist luminescence; normalized to butyrate control; activation, % at 6.8 µM; AID 687014, 2013;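 active = activation above a cutoff set at the mean of all screened compounds plus 3 SD, cut at about 10% in these data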;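 note: 0% = DMSO wells and 100% = sodium butyrate wells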
DAX1 inh-1: DAX1 (NR0B1) inhibitors, primary screen, cell-based, HEK293, Gal4-DAX1, luciferase luminescence. Nuclear receptor subfamily 0 group B member 1 (Homo sapiens), P51843. HEK293 Gal4-DAX1 luciferase reporter. inhibition, % at 6.75 µM. 0.99% of 340,000 active. AID 504766, 2011;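 active = inhibition above the mean over all tested compounds plus 3 SD, cut at about 4.2% in these data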;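 note: 0% = DAX1-transfected cells with DMSO and 100% = empty-vector control cells with DMSO; inhibition shows as a rise in luminescence from relieved DAX1 repression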
Target sequence (P51843 207-470 limits assumed): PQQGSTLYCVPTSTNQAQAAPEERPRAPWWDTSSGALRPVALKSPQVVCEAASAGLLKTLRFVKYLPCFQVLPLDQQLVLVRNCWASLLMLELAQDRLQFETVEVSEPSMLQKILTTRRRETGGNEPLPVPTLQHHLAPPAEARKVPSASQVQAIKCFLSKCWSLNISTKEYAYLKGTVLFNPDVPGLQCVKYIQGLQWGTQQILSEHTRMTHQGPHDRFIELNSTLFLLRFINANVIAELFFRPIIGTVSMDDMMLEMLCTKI
hcDAF12 agonist: H. contortus DAF-12 nuclear receptor activators, primary screen, cell-based, luminescence, HEK293, lit1-tk-luc reporter | HEK293 hcDAF-12 lit1-tk-luc reporter; 0% DMSO, 100% Δ7-dafachronic acid | AID 652067, 2013 | 1.4% of 370,000 active | activation, % at 6.8 µM;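 active = activation above the mean of all tested compounds plus 3 SD, cut at about 5.5% in these data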;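 note: 100% = response to 3 µM Δ7-dafachronic acid high control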
ssDAF-12 act: S. stercoralis DAF-12 nuclear receptor activators, primary screen, cell-based, luminescence, HEK293, GRIP1 co-expression, lit1-tk-luc. Nuclear hormone receptor DAF-12 (Strongyloides stercoralis). HEK293 ssDAF-12/GRIP1 lit1-tk-luc reporter; % of 3 µM dafachronic acid response. activation, % at 6.8 µM. 1% of 370,000 active;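 active = activation above the mean over all tested compounds plus 3 SD, cut at about 0.9% in these data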;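 note: 0% = DMSO-only wells and 100% = 3 µM delta7-dafachronic acid wells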
DAX1 inh-2: DAX1 (NR0B1) inhibitors on StAR promoter, primary screen, cell-based, luminescence, SF-1 (NR5A1), full-length DAX-1; HEK293T StAR-luciferase reporter, SF-1/DAX-1 repression relief; inhibition, % at 6.8 µM; 1.1% of 370,000 active; AID 652010, 2013;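 active = inhibition above the mean over all tested compounds plus 3 SD, cut at about 3.6% in these data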;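 note: 0% = DAX-1 cells with DMSO and 100% = cells lacking DAX-1 with DMSO; higher inhibition means more luminescence from relief of DAX-1 repression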
hgDAF12 ag: H. glycines DAF-12 receptor agonists, confirmation, cell-based, luminescence, HEK293, GAL4-LBD fusion | shares compounds with hgDAF12 agonist | 80% of 3,300 active | HEK293 GAL4-hgDAF12 luciferase reporter, agonist mode; percent of butyrate response | activation, % at 6.8 µM;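 active = mean activation over triplicate wells above the hit cutoff derived from the earlier primary screen, cut at about 11% in these data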;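 note: 0% = DMSO low control and 100% = 2 mM sodium butyrate high control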
LXRb DAF12 ctr: LXR agonists, Gal4 luciferase reporter, confirmation, counter-screen for hgDAF-12 agonist project, cell-based, luminescence, HEK293, H. glycines campaign; activation, % at 6.8 µM; 3,300 tested, under 10 active; shares compounds with hgDAF12 agonist; AID 743051, 2013; 24 h;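 active = mean activation of the triplicate above a set limit carried over from the primary screen, none filed active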
Starred values were filed as active, the others as inactive.

Screening CCn1c(=O)[nH]n(C/C(C)=C\c2c[n+](Cc3ccc4c(c3)OCO4)c(N)[nH]2)c1=O returned hgDAF12 agonist -2, hcDAF12 agonist -2 and ssDAF-12 act -2.
`O=C(Nc1ccccc1)Nc1ccccc1Br` gave hgDAF12 agonist 19*, DAX1 inh-1 1, hcDAF12 agonist 5, ssDAF-12 act 0, DAX1 inh-2 4.1*, hgDAF12 ag 7 and LXRb DAF12 ctr 0.
For c1csc(-c2nc3c4ccccc4c4ccccc4c3[nH]2)c1 the results were hgDAF12 agonist 2, DAX1 inh-1 -1, hcDAF12 agonist 0, ssDAF-12 act 0 and DAX1 inh-2 -1.
Screening CC(=O)NCCC1CCCCN1C(=O)c1cc(COc2cc(C)ccc2C)on1 (stereo not given) returned hgDAF12 agonist 16*, DAX1 inh-1 1, hcDAF12 agonist 5, ssDAF-12 act 1, DAX1 inh-2 2, hgDAF12 ag 13* and LXRb DAF12 ctr 1.
`CCC(=O)c1ccc(OCc2ccc(C(=O)OC)cc2)c(OC)c1` gave hgDAF12 agonist -1, DAX1 inh-1 1, hcDAF12 agonist 4, ssDAF-12 act -2 and DAX1 inh-2 0.
`CN1OC[C@@H]2CN(CC3CCCCC3)[C@H](c3ccc(-c4ccc(C#N)cc4)cc3)C[C@@H]21` gave hgDAF12 agonist 0, hcDAF12 agonist 0, ssDAF-12 act 0 and DAX1 inh-2 3.
Cc1ccc(N=Nc2c(N)nn(-c3ccccc3)c2N)cc1 was read as hgDAF12 agonist 20*, DAX1 inh-1 0, hcDAF12 agonist 2, ssDAF-12 act 0.9*, DAX1 inh-2 1, hgDAF12 ag 25* and LXRb DAF12 ctr 1.
For Cc1ccnc(NC(=O)c2ccc(OCc3c(C)noc3C)cc2)c1 the results were hgDAF12 agonist 14*, DAX1 inh-1 1, hcDAF12 agonist 0, ssDAF-12 act -1, DAX1 inh-2 4.2*, hgDAF12 ag 6 and LXRb DAF12 ctr 0.
For COCCn1c(SCC(=O)Nc2ccc(NC(C)=O)cc2)nc2c([nH]c3ccccc32)c1=O the results were hgDAF12 agonist 3, DAX1 inh-1 0, hcDAF12 agonist 5, ssDAF-12 act 0 and DAX1 inh-2 -2.
Screening CCC(=O)NCCc1nc2cc(NC(=O)c3ccc(Cl)cc3)ccc2n1C returned hgDAF12 agonist 10, DAX1 inh-1 0, hcDAF12 agonist 3, ssDAF-12 act -1 and DAX1 inh-2 1.
Cc1ccc(C(=O)OCC(=O)NCc2cccs2)c(C)c1 was read as hgDAF12 agonist 14*, DAX1 inh-1 1, hcDAF12 agonist -2, ssDAF-12 act -1, DAX1 inh-2 1, hgDAF12 ag 6 and LXRb DAF12 ctr 0.
Screening O=S(=O)(CC1NCc2cc(F)ccc21)NCCc1ccccc1 (stereo not given) returned hgDAF12 agonist 0, hcDAF12 agonist -1, ssDAF-12 act -1 and DAX1 inh-2 1.
Cc1ccc(-c2cc3onc(-c4ccccc4)c3c(=O)n2C)cc1 was read as hgDAF12 agonist -4, DAX1 inh-1 3, hcDAF12 agonist 0, ssDAF-12 act -2 and DAX1 inh-2 1.
O=C(NC1=NCCS1)c1ccc(C(F)(F)F)cc1 was read as hgDAF12 agonist 6, DAX1 inh-1 1, hcDAF12 agonist 1, ssDAF-12 act -1 and DAX1 inh-2 1.
CCOc1cccc(-c2nn3c(-c4cccc(C)c4)nnc3s2)c1 was read as hgDAF12 agonist 0, hcDAF12 agonist -1, ssDAF-12 act -1 and DAX1 inh-2 1.

From PubChem
